Assay in all cases: DAPPL (digital affinity profiling via proximity ligation, sequencing); 10 mM Tris-HCl pH 7.5, 50 mM NaCl, 1 mM DTT, 4% glycerol, room temperature, 30 min; GST-TFs on glutathione beads, 16-mer random dsDNA library, 0.1% formaldehyde crosslink after washing; high values mean tight binding
One assay concerns the target T1, FEV (Homo sapiens, UniProt Q99581 1-238).
T1 sequence: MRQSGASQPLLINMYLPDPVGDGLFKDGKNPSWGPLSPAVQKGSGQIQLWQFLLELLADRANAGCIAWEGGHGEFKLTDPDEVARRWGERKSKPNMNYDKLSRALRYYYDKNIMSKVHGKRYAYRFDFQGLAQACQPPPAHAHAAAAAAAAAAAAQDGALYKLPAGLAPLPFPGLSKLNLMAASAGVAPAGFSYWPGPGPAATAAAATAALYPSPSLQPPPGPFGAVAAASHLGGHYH
Conditions: protein: recombinant; tags: N-terminal GST; dsDNA, one strand shown. The method in brief:
(§1)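 In yeast, human transcription factors were expressed with a GST fusion, then pulled down on glutathione beads and given DNA barcodes. Pooled with a tag-only sample, they were exposed to 200 nmole of a 16-mer random double-stranded DNA library (Tris/NaCl/DTT/glycerol buffer, room temperature, 30 min), washed, crosslinked with 0.1% formaldehyde, proximity-ligated using BsaI/T4 ligase for 1 h at 37 °C, PCR-amplified and read on an Illumina NextSeq500. Each hexamer's frequency of reads for a factor, divided by the matching frequency for the tag-only sample, gives the binding signal.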

A further assay has as its target ETV5 (Homo sapiens, UniProt P41161 1-510). The note with it: protein: recombinant; tags: N-terminal GST; dsDNA, one strand shown. The method in brief: as §1
The next assay has as its target HSF1 (Homo sapiens, UniProt Q00613 1-529). Conditions: protein: recombinant; tags: N-terminal GST; chain copies: 3; dsDNA, one strand shown. A digest of the protocol: as §1
The target of a further assay is T2, SPIC (Homo sapiens, UniProt Q8N5J4 1-248).
T2 sequence: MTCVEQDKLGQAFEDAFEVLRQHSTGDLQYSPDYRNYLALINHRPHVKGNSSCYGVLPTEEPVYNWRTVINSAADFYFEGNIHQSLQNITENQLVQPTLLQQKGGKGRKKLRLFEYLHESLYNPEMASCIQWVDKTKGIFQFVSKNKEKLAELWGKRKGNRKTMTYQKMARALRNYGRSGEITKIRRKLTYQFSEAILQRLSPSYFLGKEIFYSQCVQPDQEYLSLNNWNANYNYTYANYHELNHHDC
Conditions: protein: recombinant; tags: N-terminal GST; dsDNA, one strand shown. A digest of the protocol:
as §1

The target of the next assay is ELF4 (Homo sapiens, UniProt Q99607 1-663). Conditions: protein: recombinant; tags: N-terminal GST; dsDNA, one strand shown. The method in brief:
as §1

The target in a further assay is T3, ELK4 (Homo sapiens, UniProt P28324-2 1-405).
T3 sequence: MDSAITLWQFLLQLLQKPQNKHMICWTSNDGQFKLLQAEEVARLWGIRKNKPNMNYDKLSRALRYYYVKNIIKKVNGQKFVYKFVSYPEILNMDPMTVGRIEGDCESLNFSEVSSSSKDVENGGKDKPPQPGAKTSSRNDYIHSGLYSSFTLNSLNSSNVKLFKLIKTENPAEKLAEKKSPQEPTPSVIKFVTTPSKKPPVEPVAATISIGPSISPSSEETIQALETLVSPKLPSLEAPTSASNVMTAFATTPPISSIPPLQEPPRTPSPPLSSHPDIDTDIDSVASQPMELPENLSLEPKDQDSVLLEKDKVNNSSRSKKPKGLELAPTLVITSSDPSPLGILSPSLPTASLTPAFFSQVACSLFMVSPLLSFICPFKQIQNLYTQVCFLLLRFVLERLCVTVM
The note with it: protein: recombinant; tags: N-terminal GST; dsDNA, one strand shown. A digest of the protocol: as §1

The next assay deals with T4, ETV2 (Homo sapiens, UniProt O00321 1-342).
T4 sequence: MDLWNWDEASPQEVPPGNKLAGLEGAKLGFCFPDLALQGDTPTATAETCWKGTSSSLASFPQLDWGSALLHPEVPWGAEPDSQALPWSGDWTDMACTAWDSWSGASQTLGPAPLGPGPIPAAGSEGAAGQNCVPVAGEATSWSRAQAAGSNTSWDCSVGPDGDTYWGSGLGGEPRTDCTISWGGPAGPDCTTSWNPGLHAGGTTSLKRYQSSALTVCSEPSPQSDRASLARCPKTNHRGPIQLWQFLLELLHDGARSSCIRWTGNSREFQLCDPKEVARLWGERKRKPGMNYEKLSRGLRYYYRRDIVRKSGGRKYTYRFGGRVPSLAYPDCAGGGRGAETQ
Conditions: protein: recombinant; tags: N-terminal GST; dsDNA, one strand shown. A digest of the protocol:
as §1

The next assay concerns the target T5, ELF3 (Homo sapiens, UniProt P78545 1-371).
T5 sequence: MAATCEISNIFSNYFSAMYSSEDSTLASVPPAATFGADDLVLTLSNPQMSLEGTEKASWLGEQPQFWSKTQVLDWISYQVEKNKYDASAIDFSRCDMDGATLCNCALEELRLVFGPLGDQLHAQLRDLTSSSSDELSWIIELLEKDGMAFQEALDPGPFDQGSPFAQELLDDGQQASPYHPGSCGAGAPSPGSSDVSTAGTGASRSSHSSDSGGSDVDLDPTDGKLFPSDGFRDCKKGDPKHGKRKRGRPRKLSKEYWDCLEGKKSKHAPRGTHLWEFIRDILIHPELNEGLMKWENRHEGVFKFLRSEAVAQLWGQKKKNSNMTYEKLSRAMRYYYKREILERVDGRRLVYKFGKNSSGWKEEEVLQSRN
The note with it: protein: recombinant; tags: N-terminal GST; dsDNA, one strand shown. The method in brief: as §1

Another assay concerns the target CRX (Homo sapiens, UniProt O43186 1-299). The note with it: protein: recombinant; tags: N-terminal GST; dsDNA, one strand shown. A digest of the protocol:
as §1

The target of the next assay is ETV1 (Homo sapiens, UniProt P50549 1-477). The note with it: protein: recombinant; tags: N-terminal GST; dsDNA, one strand shown. The method in brief:
as §1

A further assay concerns the target T6, ERF (Homo sapiens, UniProt P50548 1-548).
T6 sequence: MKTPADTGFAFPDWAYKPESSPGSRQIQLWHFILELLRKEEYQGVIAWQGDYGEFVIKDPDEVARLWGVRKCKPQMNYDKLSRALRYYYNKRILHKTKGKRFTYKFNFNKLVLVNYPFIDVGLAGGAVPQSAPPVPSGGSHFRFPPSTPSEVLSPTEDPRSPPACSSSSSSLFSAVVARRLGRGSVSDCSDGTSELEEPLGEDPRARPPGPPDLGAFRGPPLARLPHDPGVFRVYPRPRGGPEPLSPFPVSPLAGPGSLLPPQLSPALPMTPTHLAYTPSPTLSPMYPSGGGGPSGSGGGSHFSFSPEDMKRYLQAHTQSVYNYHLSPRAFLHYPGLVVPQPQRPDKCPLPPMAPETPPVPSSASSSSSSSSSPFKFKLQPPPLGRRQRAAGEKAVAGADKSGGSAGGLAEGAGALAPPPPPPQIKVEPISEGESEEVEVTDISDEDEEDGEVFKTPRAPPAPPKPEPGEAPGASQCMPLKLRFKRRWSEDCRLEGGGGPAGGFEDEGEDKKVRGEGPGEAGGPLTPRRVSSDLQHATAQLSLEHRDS
The note with it: protein: recombinant; tags: N-terminal GST; dsDNA, one strand shown. A digest of the protocol:
as §1

In the next assay the target is T7, ETV3L (Homo sapiens, UniProt Q6ZN32 1-361).
T7 sequence: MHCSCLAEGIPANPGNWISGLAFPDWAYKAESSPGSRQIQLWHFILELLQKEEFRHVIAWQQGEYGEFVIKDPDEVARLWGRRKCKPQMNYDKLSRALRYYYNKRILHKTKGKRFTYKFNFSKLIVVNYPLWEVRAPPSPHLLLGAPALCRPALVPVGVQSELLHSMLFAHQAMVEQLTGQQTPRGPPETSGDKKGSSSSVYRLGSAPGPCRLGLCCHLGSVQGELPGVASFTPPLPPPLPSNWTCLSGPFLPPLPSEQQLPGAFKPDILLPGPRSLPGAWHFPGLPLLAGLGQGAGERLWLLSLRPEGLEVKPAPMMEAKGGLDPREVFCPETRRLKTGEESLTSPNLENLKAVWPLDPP
The note with it: protein: recombinant; tags: N-terminal GST; dsDNA, one strand shown. The method in brief:
as §1

For a further assay, the target named is T8, ETS2 (Homo sapiens, UniProt P15036 1-469).
T8 sequence: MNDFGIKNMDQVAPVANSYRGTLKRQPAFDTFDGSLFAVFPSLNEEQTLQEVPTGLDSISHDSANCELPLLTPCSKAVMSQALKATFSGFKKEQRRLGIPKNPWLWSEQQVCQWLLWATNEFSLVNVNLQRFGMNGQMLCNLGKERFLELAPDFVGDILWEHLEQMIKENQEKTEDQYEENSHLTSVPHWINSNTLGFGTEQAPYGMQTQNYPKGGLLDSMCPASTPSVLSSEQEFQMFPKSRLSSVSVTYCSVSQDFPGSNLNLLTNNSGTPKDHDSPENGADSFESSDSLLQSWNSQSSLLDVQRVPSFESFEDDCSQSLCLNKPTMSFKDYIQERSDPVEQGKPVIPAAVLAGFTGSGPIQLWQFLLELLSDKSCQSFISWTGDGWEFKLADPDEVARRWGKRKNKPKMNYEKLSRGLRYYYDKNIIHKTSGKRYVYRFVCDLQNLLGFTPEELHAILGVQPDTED
The note with it: protein: recombinant; tags: N-terminal GST; dsDNA, one strand shown. A digest of the protocol:
as §1

The target in a further assay is T9, SPDEF (Homo sapiens, UniProt O95238 1-335).
T9 sequence: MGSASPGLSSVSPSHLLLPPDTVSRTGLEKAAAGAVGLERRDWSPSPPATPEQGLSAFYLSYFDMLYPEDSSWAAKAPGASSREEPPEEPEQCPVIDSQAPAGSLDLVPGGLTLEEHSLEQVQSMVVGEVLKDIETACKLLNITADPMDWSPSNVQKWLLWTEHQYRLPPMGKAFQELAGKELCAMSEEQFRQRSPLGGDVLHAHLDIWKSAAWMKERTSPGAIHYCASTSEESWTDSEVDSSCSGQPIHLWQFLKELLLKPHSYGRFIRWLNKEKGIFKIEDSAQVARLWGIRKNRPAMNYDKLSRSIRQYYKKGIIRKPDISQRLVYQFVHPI
The note with it: protein: recombinant; tags: N-terminal GST; dsDNA, one strand shown. A digest of the protocol: as §1

The next assay deals with T10, ETV7 (Homo sapiens, UniProt Q9Y603 1-341).
T10 sequence: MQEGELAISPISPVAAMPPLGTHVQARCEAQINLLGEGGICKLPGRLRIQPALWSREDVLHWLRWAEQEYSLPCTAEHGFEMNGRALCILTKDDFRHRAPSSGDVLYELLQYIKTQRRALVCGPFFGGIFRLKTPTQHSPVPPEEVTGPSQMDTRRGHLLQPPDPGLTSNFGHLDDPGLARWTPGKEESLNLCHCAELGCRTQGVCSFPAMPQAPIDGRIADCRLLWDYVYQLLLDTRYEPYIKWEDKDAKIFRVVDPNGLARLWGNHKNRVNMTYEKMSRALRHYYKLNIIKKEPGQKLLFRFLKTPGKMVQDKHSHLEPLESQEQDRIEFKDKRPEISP
The note with it: protein: recombinant; tags: N-terminal GST; dsDNA, one strand shown. A digest of the protocol: as §1

A further assay addresses T11, ELF5 (Homo sapiens, UniProt Q9UKW6-2 1-255).
T11 sequence: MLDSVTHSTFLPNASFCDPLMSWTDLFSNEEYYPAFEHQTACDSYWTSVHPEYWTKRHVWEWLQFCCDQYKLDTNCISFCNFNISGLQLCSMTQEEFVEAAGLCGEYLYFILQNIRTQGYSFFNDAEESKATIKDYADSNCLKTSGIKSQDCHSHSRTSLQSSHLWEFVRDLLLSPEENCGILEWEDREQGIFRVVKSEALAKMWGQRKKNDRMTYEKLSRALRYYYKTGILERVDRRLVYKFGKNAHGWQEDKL
Conditions: protein: recombinant; tags: N-terminal GST; dsDNA, one strand shown. A digest of the protocol: as §1

The target in the next assay is T12, ETV3 (Homo sapiens, UniProt P41162-2 1-143).
T12 sequence: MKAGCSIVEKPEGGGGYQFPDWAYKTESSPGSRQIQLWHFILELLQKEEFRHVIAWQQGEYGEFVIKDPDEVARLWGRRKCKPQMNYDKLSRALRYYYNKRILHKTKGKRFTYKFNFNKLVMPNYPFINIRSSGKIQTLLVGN
The note with it: protein: recombinant; tags: N-terminal GST; dsDNA, one strand shown. A digest of the protocol: as §1

The next assay addresses ETV6 (Homo sapiens, UniProt P41212 1-452). Conditions: protein: recombinant; tags: N-terminal GST; dsDNA, one strand shown. A digest of the protocol: as §1

HSF1, sequence (Q00613 whole entry): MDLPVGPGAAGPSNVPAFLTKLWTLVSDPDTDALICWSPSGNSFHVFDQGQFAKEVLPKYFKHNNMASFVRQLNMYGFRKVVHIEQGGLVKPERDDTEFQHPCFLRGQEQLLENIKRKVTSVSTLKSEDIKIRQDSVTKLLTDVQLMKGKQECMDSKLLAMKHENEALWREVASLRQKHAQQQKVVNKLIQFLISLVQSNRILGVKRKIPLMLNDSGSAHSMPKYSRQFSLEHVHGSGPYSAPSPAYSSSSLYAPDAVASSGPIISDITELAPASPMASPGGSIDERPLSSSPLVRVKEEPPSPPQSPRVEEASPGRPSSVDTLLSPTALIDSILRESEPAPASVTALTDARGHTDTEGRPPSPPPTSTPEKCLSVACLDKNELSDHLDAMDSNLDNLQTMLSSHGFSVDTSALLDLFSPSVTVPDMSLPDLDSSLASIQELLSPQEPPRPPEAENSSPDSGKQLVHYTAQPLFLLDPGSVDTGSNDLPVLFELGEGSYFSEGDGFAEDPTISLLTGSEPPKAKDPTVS
ETV1, sequence (P50549 whole entry): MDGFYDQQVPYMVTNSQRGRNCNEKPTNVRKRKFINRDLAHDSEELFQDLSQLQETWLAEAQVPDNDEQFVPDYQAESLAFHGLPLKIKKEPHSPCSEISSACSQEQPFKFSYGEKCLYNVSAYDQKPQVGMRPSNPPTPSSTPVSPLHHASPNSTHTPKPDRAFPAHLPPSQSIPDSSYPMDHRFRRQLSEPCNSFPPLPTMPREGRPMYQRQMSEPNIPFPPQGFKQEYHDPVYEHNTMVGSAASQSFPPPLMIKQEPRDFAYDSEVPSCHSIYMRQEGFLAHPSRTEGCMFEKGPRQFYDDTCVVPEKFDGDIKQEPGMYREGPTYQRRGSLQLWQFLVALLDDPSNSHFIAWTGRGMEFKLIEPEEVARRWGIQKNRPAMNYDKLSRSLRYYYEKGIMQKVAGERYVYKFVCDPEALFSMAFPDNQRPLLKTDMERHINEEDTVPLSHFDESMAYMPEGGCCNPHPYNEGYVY
ETV6, sequence (P41212 whole entry): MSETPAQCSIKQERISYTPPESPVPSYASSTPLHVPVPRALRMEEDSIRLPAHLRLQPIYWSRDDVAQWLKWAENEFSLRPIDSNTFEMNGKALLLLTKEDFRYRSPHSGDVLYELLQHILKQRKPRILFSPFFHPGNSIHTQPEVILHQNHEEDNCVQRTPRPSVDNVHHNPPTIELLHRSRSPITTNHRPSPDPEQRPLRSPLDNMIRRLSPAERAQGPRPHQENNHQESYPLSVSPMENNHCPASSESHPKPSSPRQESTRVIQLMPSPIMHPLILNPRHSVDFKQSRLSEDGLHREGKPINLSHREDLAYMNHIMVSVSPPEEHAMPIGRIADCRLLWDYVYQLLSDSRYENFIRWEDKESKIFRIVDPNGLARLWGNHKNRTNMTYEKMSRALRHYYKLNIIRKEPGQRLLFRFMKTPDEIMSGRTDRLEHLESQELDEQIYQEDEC
CRX, sequence (O43186 whole entry): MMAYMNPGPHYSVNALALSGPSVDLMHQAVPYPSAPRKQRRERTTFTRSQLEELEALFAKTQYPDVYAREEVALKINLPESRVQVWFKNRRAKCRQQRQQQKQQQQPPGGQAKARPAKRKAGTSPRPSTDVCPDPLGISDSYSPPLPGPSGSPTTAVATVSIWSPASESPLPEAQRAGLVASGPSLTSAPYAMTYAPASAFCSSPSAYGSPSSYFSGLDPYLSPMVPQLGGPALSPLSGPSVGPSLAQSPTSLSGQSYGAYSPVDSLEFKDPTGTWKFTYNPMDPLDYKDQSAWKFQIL
ETV5, sequence (P41161 whole entry): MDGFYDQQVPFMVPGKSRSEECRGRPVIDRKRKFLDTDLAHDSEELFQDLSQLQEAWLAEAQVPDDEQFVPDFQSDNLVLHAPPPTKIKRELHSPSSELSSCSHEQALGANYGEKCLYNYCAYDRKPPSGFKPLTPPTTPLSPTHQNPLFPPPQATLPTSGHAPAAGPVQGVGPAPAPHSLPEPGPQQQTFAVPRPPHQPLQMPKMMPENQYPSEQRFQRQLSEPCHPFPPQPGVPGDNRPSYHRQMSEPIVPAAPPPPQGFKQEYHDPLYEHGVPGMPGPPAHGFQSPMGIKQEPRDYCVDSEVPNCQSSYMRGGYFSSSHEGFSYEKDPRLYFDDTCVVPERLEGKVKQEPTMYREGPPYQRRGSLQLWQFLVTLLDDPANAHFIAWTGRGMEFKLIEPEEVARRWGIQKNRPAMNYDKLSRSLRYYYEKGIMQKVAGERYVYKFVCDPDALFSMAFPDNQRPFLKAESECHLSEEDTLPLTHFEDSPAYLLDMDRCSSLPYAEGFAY
ELF4, sequence (Q99607 whole entry): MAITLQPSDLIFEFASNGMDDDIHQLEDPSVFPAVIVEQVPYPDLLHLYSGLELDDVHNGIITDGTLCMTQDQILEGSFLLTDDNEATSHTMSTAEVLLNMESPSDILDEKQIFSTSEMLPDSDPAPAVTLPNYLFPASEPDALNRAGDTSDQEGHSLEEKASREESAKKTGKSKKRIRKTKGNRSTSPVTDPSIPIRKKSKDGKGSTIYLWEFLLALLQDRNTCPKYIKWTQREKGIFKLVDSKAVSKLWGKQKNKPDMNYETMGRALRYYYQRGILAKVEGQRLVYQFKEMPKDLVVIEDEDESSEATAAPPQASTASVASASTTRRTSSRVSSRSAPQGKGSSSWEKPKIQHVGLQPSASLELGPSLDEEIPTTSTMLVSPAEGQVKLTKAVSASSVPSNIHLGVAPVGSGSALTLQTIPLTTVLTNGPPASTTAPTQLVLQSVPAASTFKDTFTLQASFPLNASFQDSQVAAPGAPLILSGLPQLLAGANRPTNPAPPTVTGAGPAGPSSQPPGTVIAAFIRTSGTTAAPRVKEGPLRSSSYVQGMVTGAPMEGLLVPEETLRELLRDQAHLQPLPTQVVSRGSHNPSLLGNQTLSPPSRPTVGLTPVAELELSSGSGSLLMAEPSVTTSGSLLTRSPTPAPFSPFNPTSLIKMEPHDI

Consider TTCTTA, for which the binding signal with FEV was 1.32 fold enrichment (6-mer frequency, TF over GST control); with ETV5, 1.33 fold enrichment (6-mer frequency, TF over GST control); with HSF1 it was 1.85 fold enrichment (6-mer frequency, TF over GST control); with SPIC, 1.71 fold enrichment (6-mer frequency, TF over GST control); in the assay with ELF4 it was 1.41 fold enrichment (6-mer frequency, TF over GST control); with ELK4, 1.5 fold enrichment (6-mer frequency, TF over GST control). Moreover, the binding signal is 1.36 fold enrichment (6-mer frequency, TF over GST control) in the assay with ETV2; 1.47 fold enrichment (6-mer frequency, TF over GST control) with ELF3; 2.21 fold enrichment (6-mer frequency, TF over GST control) in the assay with CRX; 1.36 fold enrichment (6-mer frequency, TF over GST control) with ETV1; 1.21 fold enrichment (6-mer frequency, TF over GST control) with ERF; 1.4 fold enrichment (6-mer frequency, TF over GST control) with ETV3L. In addition, the binding signal with ETS2 is 1.24 fold enrichment (6-mer frequency, TF over GST control); with SPDEF it was 1.4 fold enrichment (6-mer frequency, TF over GST control); in the assay with ETV7 it was 1.38 fold enrichment (6-mer frequency, TF over GST control); with ELF5, 1.35 fold enrichment (6-mer frequency, TF over GST control); in the assay with ETV3, 1.34 fold enrichment (6-mer frequency, TF over GST control); with ETV6, 1.4 fold enrichment (6-mer frequency, TF over GST control).

The values above are taken from article PMC7862700, “An all-to-all approach to the identification of sequence-specific readers for epigenetic DNA modifications on cytosine”.
